Here are results for 15 compounds from PubChem BioAssay (NCI).

Where “and” joins values, the source holds several entries; their conditions need not be identical. Identical values can stand only once. About 83,000 compounds went through this panel and 20% of them were active in at least one assay; those are over-represented in the sample as a whole.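 Percent growth is the endpoint: 0 to 100 indicates growth inhibition (40 means 60% inhibition), 0 means no net growth, and negative values indicate cell death.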 Calls of active or inactive are those of the source. How the source made its calls: active means growth percent below 10; inactive means the rest.

Among the test systems are DU-145 prostate; K-562 leukemia; MALME-3M melanoma; MDA-MB-231 breast; RXF 393 renal; SF-268 CNS; SF-295 CNS; SF-539 CNS; UACC-257 melanoma; M14 melanoma.
Holding throughout (experiment): NCI-60 one-dose screen, 48 h (100 = growth as untreated, 0 = no growth, -100 = all killed)
What all share (conditions): 10 µM unless noted

For the compound `O=C(CCCOc1ccc(Br)cc1)Nc1ncc(Cc2ccc(F)cc2)s1`, the growth in the assay with DU-145 prostate was 79.8% (inactive); with K-562 leukemia it was 37.1% (inactive); in the assay with MALME-3M melanoma, 73.1% (inactive); in the assay on MDA-MB-231 breast, 79.5% (inactive); in the assay on RXF 393 renal it was 69.2% (inactive); in the assay on SF-268 CNS, 73% (inactive). Further, the growth with SF-295 CNS was 68.9% (inactive); in the assay with SF-539 CNS, 68.3% (inactive); with UACC-257 melanoma, 93.4% (inactive); in the assay on M14 melanoma it was 51% (inactive).
`CCCc1cc(C(N)=S)ccn1`: the growth in the assay on DU-145 prostate is 109% (inactive); with K-562 leukemia it was 95.3% (inactive); with MALME-3M melanoma, 93.7% (inactive); in the assay on MDA-MB-231 breast, 115% (inactive); in the assay with RXF 393 renal it was 111% (inactive); in the assay on SF-268 CNS, 114% (inactive). The growth in the assay with SF-295 CNS is 99.1% (inactive); with SF-539 CNS it was 100% (inactive); with UACC-257 melanoma, 112% (inactive); in the assay with M14 melanoma, 102% (inactive).
As to `O=C1/C(=C/c2ccccc2[N+](=O)[O-])Cc2ccccc21`, the growth with DU-145 prostate was 32.7% (inactive) and 41.5% (inactive); with K-562 leukemia it was 10.5% (inactive) and 6.16% (active); in the assay with MALME-3M melanoma it was 23.7% (inactive) and 60.2% (inactive); in the assay with MDA-MB-231 breast, -9.95% (active) and 31.3% (inactive); with RXF 393 renal, -4.67% (active) and -0.599% (active); with SF-268 CNS it was 66% (inactive) and 42.8% (inactive). The growth in the assay on SF-295 CNS is 23% (inactive) and 28.3% (inactive); in the assay on SF-539 CNS, 24.2% (inactive) and 34.3% (inactive); in the assay with UACC-257 melanoma, 64.4% (inactive) and 71.8% (inactive); in the assay on M14 melanoma, 42.7% (inactive) and 57.8% (inactive).
In the case of `O=C1OCC2=C1C(c1cccc(C(F)(F)F)c1)c1cc3c(cc1N2CCO)CCC3` (stereo not given), the growth in the assay on DU-145 prostate is -6.77% (active); with K-562 leukemia it was 7.05% (active); in the assay on MALME-3M melanoma, 43.9% (inactive); in the assay with MDA-MB-231 breast, 28.4% (inactive); with RXF 393 renal, 49.7% (inactive); in the assay on SF-268 CNS, 17.3% (inactive). Besides, the growth in the assay on SF-295 CNS was 1.03% (active); in the assay with SF-539 CNS it was -15.6% (active); in the assay with UACC-257 melanoma, 67.8% (inactive); with M14 melanoma, 0.275% (active).
Turning to `COC(=O)N/N=C/c1c[n+]([O-])c2ccccc2[n+]1[O-]`, the growth in the assay on DU-145 prostate was 114% (inactive); with K-562 leukemia, 103% (inactive); in the assay with MALME-3M melanoma it was 108% (inactive); in the assay on MDA-MB-231 breast, 110% (inactive); in the assay on RXF 393 renal it was 125% (inactive); in the assay with SF-268 CNS it was 106% (inactive). Moreover, the growth with SF-295 CNS is 93.4% (inactive); in the assay with SF-539 CNS it was 101% (inactive); with UACC-257 melanoma, 95.1% (inactive); in the assay on M14 melanoma it was 106% (inactive).
Regarding `O=C(CCl)N(O)c1ccc(/C=C/c2ccccc2)cc1`, the growth was 90.3% (inactive) and 86.6% (inactive) with DU-145 prostate; 64% (inactive) and 46.1% (inactive) in the assay with K-562 leukemia; 95.3% (inactive) and 84.2% (inactive) in the assay on MALME-3M melanoma; 82.1% (inactive) and 66.5% (inactive) in the assay with MDA-MB-231 breast; 99.9% (inactive) and 71.3% (inactive) in the assay on RXF 393 renal; 84.7% (inactive) and 72.8% (inactive) in the assay with SF-268 CNS. Further, the growth was 95.5% (inactive) and 80.9% (inactive) in the assay with SF-295 CNS; 94.3% (inactive) and 93.4% (inactive) with SF-539 CNS; 103% (inactive) with UACC-257 melanoma; 75% (inactive) and 71.8% (inactive) in the assay with M14 melanoma.
Take `NC(=O)c1c(NC(=O)/C=C/c2cccs2)sc2c1CCC(=O)C2`: the growth in the assay on DU-145 prostate was 81.6% (inactive); with K-562 leukemia, 14.3% (inactive); in the assay with MALME-3M melanoma, 75.1% (inactive); in the assay on MDA-MB-231 breast, 24.6% (inactive); in the assay with RXF 393 renal it was 26.9% (inactive); with SF-268 CNS, 22.5% (inactive). Besides, the growth in the assay with SF-295 CNS was 80.9% (inactive); with SF-539 CNS, 16.3% (inactive); in the assay with UACC-257 melanoma, 70.7% (inactive); with M14 melanoma, 24.8% (inactive).
With `C=C1C(=O)O[C@H]2[C@H]1CC/C(CNS(=O)(=O)c1ccc3ccccc3c1)=C\CC[C@@]1(C)O[C@@H]21`, the growth with DU-145 prostate is -85% (active); in the assay with K-562 leukemia, -19.3% (active); in the assay on MALME-3M melanoma it was -22.6% (active); in the assay with MDA-MB-231 breast, 2.57% (active); with RXF 393 renal it was -80.8% (active); in the assay with SF-268 CNS, 51.4% (inactive). Moreover, the growth is 71.2% (inactive) in the assay with SF-295 CNS, 9.99% (active) in the assay on SF-539 CNS, -54.4% (active) in the assay on UACC-257 melanoma and -32.6% (active) in the assay with M14 melanoma.
For the compound `N#C/C(=N\Nc1ccc(Cl)cc1)C(=O)Nc1cc(-c2ccccc2)nn1-c1ccccc1`, the growth with DU-145 prostate was 35% (inactive); in the assay with K-562 leukemia, 12.2% (inactive); in the assay with MALME-3M melanoma it was 2.07% (active); in the assay on MDA-MB-231 breast, 24.3% (inactive); in the assay with RXF 393 renal, 47.1% (inactive); in the assay on SF-268 CNS, 19.9% (inactive). Also, the growth was 1.62% (active) with SF-295 CNS, 52.3% (inactive) with SF-539 CNS, 13.2% (inactive) in the assay with UACC-257 melanoma and 35.6% (inactive) in the assay with M14 melanoma.
Consider `Cc1ccc2nc3ccccc3c(NCc3ccc(Cl)cc3)c2c1`, for which the growth in the assay on DU-145 prostate is 51.4% (inactive); in the assay on K-562 leukemia, 2.63% (active); with MALME-3M melanoma, -14% (active); in the assay on MDA-MB-231 breast it was 37.7% (inactive); in the assay on RXF 393 renal it was 29% (inactive); with SF-268 CNS it was 79.1% (inactive). Moreover, the growth in the assay with SF-295 CNS was 43.7% (inactive); in the assay with SF-539 CNS it was 40.2% (inactive); in the assay on UACC-257 melanoma, -2.88% (active); in the assay on M14 melanoma, -17.1% (active).
Consider `Cc1nc2cccc(NCCCCC(=O)NO)c2c(=O)n1-c1ccccc1`, for which the growth in the assay on DU-145 prostate is 58.1% (inactive); in the assay on K-562 leukemia, 40.9% (inactive); with MALME-3M melanoma, 23.4% (inactive); in the assay with MDA-MB-231 breast, 77.1% (inactive); in the assay with RXF 393 renal it was 49.2% (inactive); with SF-268 CNS it was 74.6% (inactive). Also, the growth in the assay with SF-295 CNS was 82.9% (inactive); with SF-539 CNS it was 49.9% (inactive); in the assay with UACC-257 melanoma, 42.7% (inactive); with M14 melanoma, 50.4% (inactive).
On to `O=C1N=c2ccccc2=C1c1sc(=S)n(C2CC(=O)N(c3ccc(Cl)cc3)C2=O)c1O` (stereo not given), for which the growth in the assay on DU-145 prostate is 106% (inactive); in the assay with K-562 leukemia, 94.4% (inactive); in the assay with MALME-3M melanoma it was 102% (inactive); in the assay on MDA-MB-231 breast, 101% (inactive); with RXF 393 renal, 116% (inactive); in the assay on SF-268 CNS it was 102% (inactive). The growth in the assay with SF-295 CNS was 104% (inactive); with SF-539 CNS, 101% (inactive); in the assay with UACC-257 melanoma, 105% (inactive); in the assay with M14 melanoma it was 98.7% (inactive).
`Cc1nc2sc(C(=O)Nc3cccc(Cl)c3C)c(N)c2cc1C(O)c1ccccc1` (stereo not given): the growth in the assay with DU-145 prostate was 10.7% (inactive); in the assay with K-562 leukemia it was 6.05% (active); in the assay with MALME-3M melanoma, 50.2% (inactive); in the assay with MDA-MB-231 breast it was 15.3% (inactive); with RXF 393 renal, 46.2% (inactive); in the assay with SF-268 CNS it was 24% (inactive). In addition, the growth with SF-295 CNS was 26.9% (inactive); in the assay with SF-539 CNS it was 0.0688% (active); in the assay on UACC-257 melanoma it was 57% (inactive); in the assay on M14 melanoma, 7.42% (active).
For `CN1CCN(Cc2ccc(NC(=O)c3nc4ccc5[nH]ncc5c4c4c3CCCC4)cc2C(F)(F)F)CC1`, the growth was -73.1% (active) in the assay with DU-145 prostate; -48.4% (active) with K-562 leukemia; -75.7% (active) with MALME-3M melanoma; -81.2% (active) with MDA-MB-231 breast; -97.1% (active) in the assay on RXF 393 renal; -75.7% (active) in the assay on SF-268 CNS. In addition, the growth was -67.7% (active) in the assay with SF-295 CNS, -89.3% (active) in the assay with SF-539 CNS, -80.3% (active) in the assay on UACC-257 melanoma and -64.1% (active) in the assay on M14 melanoma.
On to `CCNC(=S)n1nc(SC)c(C(=O)OCC)c1N`, for which the growth in the assay on DU-145 prostate was 102% (inactive); with K-562 leukemia, 85.5% (inactive); in the assay with MALME-3M melanoma it was 106% (inactive); with MDA-MB-231 breast, 92.5% (inactive); in the assay with RXF 393 renal it was 107% (inactive); in the assay with SF-268 CNS it was 92% (inactive). Also, the growth in the assay on SF-295 CNS was 98.1% (inactive); with SF-539 CNS, 93.1% (inactive); in the assay with UACC-257 melanoma it was 120% (inactive); with M14 melanoma it was 107% (inactive).
